Screening data as filed in PubChem BioAssay.
An excerpt weighted towards active compounds, which were near 2.7% of everything screened.
GSIS activator: primary screen for activators of insulin secretion dependent on glucose, INS-1E cells, GLuc reporter luminescence; INS-1E GLuc reporter insulin secretion, 2-3 h; activation, % at 16.6 µM; hit rate 0.61% among 370,000; AID 743287;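 active = lowest replicate activation of at least 40%, so every replicate reaches that level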
Wnt bcat act: activates Wnt/beta-catenin signaling in a reporter cell assay; activator, plate reader; activation, % at 9.35 µM; hit rate 1.2% among 300,000; AID 743398; in the data active = activation above about 30%, passing the limit was not always enough; inconclusive = no clear call, values can overlap the other calls
HIV Env fusion: blocks HIV Env-driven cell-cell fusion. inhibition, % at 12.3 µM. hit rate 1.1% among 360,000. AID 651610. HeLa-JRFL Env/CEM21 cell fusion, luciferase;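 active = mean replicate inhibition score of at least 50 and every replicate individually at or above 50; inconclusive = only one of the two criteria met; inactive = mean below 50 and not all replicates reaching 50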
MITF TRPM1 HTS: MITF TRPM1 promoter activation in melanoma cells; AID 588334; activation, % at 12.5 µM; hit rate 0.75% among 300,000; SK-MEL-5 TRPM1-promoter luciferase, 24 h; % of positive control, neutral wells = 0;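 active = mean activation of at least 80% with every replicate also reaching 80%; inconclusive = mean reaches 80% but some replicate falls short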
F508del corr: correctors of CFTR F508del function in bronchial epithelial cells. CFBE cells, YFP halide quenching; stimulated with forskolin plus potentiator P3; % fluorescence drop versus neutral controls. activity (quench increase), % at 7.58 µM. hit rate 0.36% among 350,000. AID 720511;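 active = mean added fluorescence quench of at least 8% versus neutral control, with both replicates also reaching 8%; inconclusive = only one of the mean or replicate conditions met; inactive = mean below 8% and not both replicates reaching 8%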;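 also: cells transiently co-express mutant CFTR-F508del with the halide-sensitive YFP; corrector assay measuring rescue of mutant channel to the surface after 24 h compound exposure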
Hits are given with their value; i = inactive; ? = inconclusive; nt = not tested or not shown; ! = not confirmed by another sample; [ ] = remark or other dose.

SMILES	GSIS activator	Wnt bcat act	HIV Env fusion	MITF TRPM1 HTS	F508del corr
Cc1ccc(N2C(=O)N3[C@H](c4cccc(C)c4)[C@@H]4C(=O)N(Cc5ccccc5)C(=O)[C@@H]4[C@]3(C)C2=O)cc1	i	i	81.3	i	i
CN(C[C@H](Cc1ccccc1)N(C[C@H](Cc1cccc2ccccc12)N(CCc1ccccc1)N=O)N=O)N=O	i	i	i	i	i
C[C@H](CO)N1C[C@H](C)[C@H](CN(C)Cc2cccc3c2OCCCO3)OCc2cn(nn2)CCCC1=O	i	nt	i	nt	i
COCCCNc1ncnc2c1sc1nc(-c3ccco3)c3c(c12)CC(C)(C)OC3	i	i	i	i	i
CCCC#Cc1ccc([C@H]2[C@@H](CO)N3CCCCN(C(=O)NC4CCCC4)C[C@H]23)cc1	i	nt	nt	nt	i
Fc1ccc(-c2cc(C(F)(F)F)nc(-n3cncn3)n2)cc1	52	i	i	i	nt
Cc1ccc(Cl)cc1N1CCN(C(=O)c2cn(C)c(=O)c3c2c2ccccc2n3C)CC1	i	i	nt	i	10
Cc1nc2ccccn2c1C(=O)NCc1ccc2c(c1)OCO2	nt	nt	nt	i	nt
CCOC(=O)c1cccc(NC(=O)c2cnccn2)c1	nt	nt	i	nt	nt
C[C@H](CO)N1C[C@H](C)[C@@H](CN(C)S(=O)(=O)c2ccc(Cl)cc2)Oc2ccc(NS(=O)(=O)c3cn(C)cn3)cc2CC1=O	i	nt	i	nt	i
O=C1c2ccccc2C(Nc2ccc(S(=O)(=O)N3CCCCCC3)cc2)N1c1ccccn1 (stereo not drawn)	nt	i	i	i	i
Cc1ccc(S(=O)(=O)Nc2ccc3c(c2)C(=O)N([C@H](C)CO)C[C@@H](C)[C@H](CN(C)C(=O)Nc2ccccc2)OCCCC[C@H](C)O3)cc1	i	nt	nt	nt	nt
Cc1ccn2cc(-c3cnoc3C)nc2c1	nt	i	i	i	nt
C[C@H]1CN([C@@H](C)CO)S(=O)(=O)c2ccc(/C=C/c3ccccc3)cc2O[C@H]1CN(C)C(=O)CN1CCOCC1	i	nt	i	nt	i
Cc1onc(-c2ccccc2Cl)c1C(=O)N1CCCCC1	i	i	i	i	i
C[C@@H]1CN([C@H](C)CO)C(=O)c2cccc(NC(=O)Nc3ccc4c(c3)OCO4)c2O[C@H]1CN(C)Cc1ccncc1	i	nt	i	nt	i
Cc1cc(-c2ccc(Cl)cc2)n2nc(C)cc2n1	80.1	i	i	i	i
CC(C)NC(=O)Nc1ccc2c(c1)C(=O)N([C@H](C)CO)C[C@@H](C)[C@H](CN(C)C(=O)CCC(F)(F)F)OCCCC[C@@H](C)O2	i	nt	i	nt	i
Cn1cc(Br)c(C(=O)NNC(=O)c2ccccc2)n1	42.0	nt	i	i	nt
C[C@@H]1CN([C@@H](C)CO)S(=O)(=O)c2ccc(-c3ccccc3)cc2O[C@H]1CN(C)Cc1ccncc1	i	nt	i	nt	i
CCOC(=O)c1ccc(NC(=O)c2nc[nH]c2C(=O)N[C@H](C)CO)cc1	55.8	i	i	nt	i
CC(C)CC#Cc1cnc2c(c1)C(=O)N([C@H](C)CO)C[C@@H](C)[C@H](CN(C)C(=O)c1ccc3c(c1)OCO3)O2	i	nt	i	nt	i
N#Cc1sc2nccc(Nc3ccccc3)c2c1N	nt	i	62	nt	i
C[C@H](CO)N1C[C@H](C)[C@@H](CN(C)C(=O)C2CCCCC2)Oc2cc(-c3cncnc3)ccc2S1(=O)=O	i	nt	?	nt	i
CC(CNC(=O)[C@H]1O[C@@H](n2cnc3c(=O)[nH]c(N)nc32)[C@H](O)[C@@H]1O)c1ccccc1 (stereo partly drawn)	i	i	i	nt	i
SMILES	GSIS activator	Wnt bcat act	HIV Env fusion	MITF TRPM1 HTS	F508del corr
CC(=O)Nc1ccccc1OCC(=O)N(Cc1ccccc1)C(C)C	i	i	61.1	i	nt
COc1ccc(/C=C/C(=O)N2CCC(c3ccccc3)C2)cc1 (stereo not drawn)	i	i	i	i	nt
Nc1nc(Nc2ccccc2F)nc(N2CCCC2)c1[N+](=O)[O-]	i	i	i	88	i
Cc1cccc2sc(N3CCN(C(=O)C4COc5ccccc5O4)CC3)nc12 (stereo not drawn)	i	i	i	i	i
CC(=O)Nc1ccc2[nH]c3ccccc3c2c1	nt	nt	nt	i	nt
OC[C@@H]1[C@@H](c2ccccc2)C2(CN(Cc3ccccc3F)C2)N1Cc1ccccc1F	i	nt	nt	nt	10
O=C(C[C@H]1C=C[C@@H](NC(=O)CN2CCOCC2)[C@@H](CO)O1)NCc1cccc(F)c1	i	nt	i	nt	i
Nc1ccc2nc(-c3cc(Cl)c(N)c(Cl)c3)[nH]c2c1	nt	42.8	i	i	nt
Cc1nn2cc(-c3ccc(Cl)cc3)cnc2c1Cl	i	32.2	i	126.2	i
CCOC(=O)C1(C)CCCCN1C(=O)c1cccc(Cl)c1 (stereo not drawn)	95.6	i	i	nt	i
O=C(Nc1ccn(Cc2ccccc2F)n1)c1ccc(COc2ccccc2Cl)cc1	nt	nt	60	i	nt
CCNc1nc(NOC)nc(OCC#N)n1	47	i	i	i	i
C[C@@H]1CN([C@H](C)CO)C(=O)Cc2cc(NC(=O)Nc3cccc4ccccc34)ccc2O[C@@H]1CN(C)S(=O)(=O)c1ccc(Cl)cc1	i	nt	nt	nt	i
CO[C@H]1CN(C)C(=O)c2ccc(NS(C)(=O)=O)cc2OC[C@@H](C)N(C(=O)C2CCOCC2)C[C@@H]1C	i	nt	i	nt	i
CCCn1nc(NC(=O)c2ccco2)c2cc3cc(C)ccc3nc21	i	i	i	nt	i
CNC[C@@H]1Oc2cc(-c3ccncc3)ccc2S(=O)(=O)N([C@H](C)CO)C[C@H]1C	i	nt	i	nt	i
c1ccc2c(Nc3nc4c(s3)CCCC4)cccc2c1	nt	35	i	nt	nt
CC=Cc1ccc2n(c1=O)C[C@H]1[C@H](CO)[C@@H](C(=O)NCc3ccc(F)cc3)N(Cc3cncnc3)[C@@H]21 (mixture of isomers)	i	nt	i	nt	nt
COc1ccc2c(c1)[C@]1(C(=O)N2C)C2=C(CCCC2=O)Oc2cc(C)oc(=O)c21	i	i	65	nt	i
CCOc1ccc(-c2cc(C(=O)N/N=C(\C)c3cccnc3)c3ccccc3n2)cc1	i	i	i	88	i
C[C@H](O)[C@@H]1C(=O)N2CCc3c([nH]c4cccc(-c5ccccc5)c34)[C@@H]2C[C@@H]1N(C)C(=O)OCc1ccccc1	i	i	71	nt	i
COC(=O)c1cnc(SCC(=O)c2ccccc2)n1C	i	32.5	i	i	i
CCOc1ccccc1N1CCN(C(=O)c2cc3ccccc3cc2OC)CC1	i	i	i	i	17
Cc1cc(NC(=O)c2ccc(OCC3CCCO3)cc2)ccc1Br (stereo not drawn)	nt	52	i	nt	i
CCCCC(=O)Nc1sc2c(c1C#N)CC(C)(C)OC2	i	i	i	90.9	nt
Cc1noc(C)c1NC(=O)Nc1ccc2c(c1)C(=O)N([C@@H](C)CO)C[C@@H](C)[C@H](CN(C)C(=O)Nc1ccc3c(c1)OCO3)OCCCC[C@@H](C)O2	i	nt	i	nt	i
CCOc1ccc(NC(=O)c2cc(OC)nc3ccccc23)cc1	i	i	i	i	11
C[C@H]1CN([C@@H](C)CO)C(=O)c2cccc(NC(=O)Nc3ccc4c(c3)OCO4)c2O[C@@H]1CN(C)S(=O)(=O)c1ccc(F)cc1	i	nt	i	nt	i
COc1cc(/C=C(/C#N)C(=O)Nc2ccccc2)ccc1OCc1ccc(C(=O)O)cc1	i	i	i	i	i
